BAZ2B block: inhibitors of human BAZ2B bromodomain. Potency, µM (doses to about 114 µM), actives largely listed as inhibitors. 360,000 compounds, 4.4% hits. Q9UIF8. AlphaScreen BAZ2B-H3K14Ac peptide displacement; also: nearly all actives have a fitted effect of over 60% in size
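Inhibition is scored as reduced AlphaScreen emission. The BAZ2B/b-H3(5-23)K14Ac complex (50 nM each) in PBS pH 7.4, 0.01% Tween-20 meets compound (up to 110 uM) for 30 min at RT before bead addition.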
JMJD2A Tudor: blocks the human JMJD2A Tudor domain; O75164; AlphaScreen JMJD2A-Tudor / H3K4me3 peptide binding; Potency, µM (titrated, usually from 114 µM), most hits filed as inhibitors; 390,000 compounds, 4.4% hits; AID 504339; also: nearly all actives have a fitted effect of over 50% in size
Sfp inh: Sfp phosphopantetheinyl transferase inhibition; Q9F4F7; Biochemical Sfp PPTase activity, qHTS; Potency, µM, actives largely listed as inhibitors; 310,000 compounds, 3.5% hits; AID 1490;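 also: the enzyme is Sfp with the accession as filed and its product quenches rhodamine fluorescence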
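Sfp 15 nM + cpd, 15 min RT; start w/ rhodamine-CoA 5 uM, BHQ-2-YbbR 12.5 uM (final); 50 mM Hepes pH 7.6, 10 mM MgCl2, 0.01% NP-40, 0.01% BSA; read 525/598 nm at 0 and 30 min.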
G9a block: inhibitors of human histone lysine methyltransferase G9a; Q96KQ7; G9a H3K9 monomethylation, AlphaScreen, 2 h; Potency, µM (highest dose often 102 µM), most hits filed as inhibitors; 350,000 compounds, 8.8% hits; AID 504332; also: nearly all actives have a fitted effect of over 75% in size
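Compounds were preincubated with 20 nM G9a for 15 min, after which biotinylated H3K9 peptide (500 nM) and SAM (20 uM) started a 2 h room-temperature reaction. Monomethylated product was quantified by antibody-based AlphaScreen chemiluminescence.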
HP1b chromo inh: inhibitors of HP1-beta chromodomain binding to methylated histone tails. Potency, µM (series often up to 114 µM), most hits filed as inhibitors. AID 540317. P83916. AlphaScreen HP1-beta / biotin-H3K9me3 peptide binding. 390,000 compounds, 0.56% hits; also: nearly all actives have a fitted effect of over 70% in size
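AlphaScreen: HP1-beta (50 nM) preformed 30 min with biotin-H3(1-18)K9me3 peptide (50 nM) in PBS pH 7.4, 0.01% Tween-20. Compound added for 30 min at RT, then streptavidin donor/nickel chelate acceptor beads (10 ug/mL) for 30 min.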
TDP1 block: TDP1 (human) enzyme inhibition | Q9NUW8 | recombinant TDP1, AlphaScreen DNA substrate cleavage | AID 485290 | 350,000 compounds, 0.28% hits | Potency, µM (doses to about 130 µM), hits mostly inhibitors; also: nearly all actives have a fitted effect of over 40% in size
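Steps: enzyme plus compound, 15 min RT; add biotin/phosphotyrosine-FITC oligonucleotide (15 nM final), react 5 min; add donor/acceptor beads (10 ug/ml final), 10 min; read AlphaScreen. Tdp1 at 1 nM final.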
12-hLO cuvette: blocks human 12-lipoxygenase product formation in cuvette | purified 12-hLO, cuvette UV 234 nm product formation | shares compounds with BAZ2B block | Potency, µM, most hits filed as inhibitors | AID 2163 | 35 compounds, 60% hits;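 active = compounds that slowed 12-hLO product formation enough to yield a measured IC50 potency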
Target sequence (P18054 whole entry, looked up): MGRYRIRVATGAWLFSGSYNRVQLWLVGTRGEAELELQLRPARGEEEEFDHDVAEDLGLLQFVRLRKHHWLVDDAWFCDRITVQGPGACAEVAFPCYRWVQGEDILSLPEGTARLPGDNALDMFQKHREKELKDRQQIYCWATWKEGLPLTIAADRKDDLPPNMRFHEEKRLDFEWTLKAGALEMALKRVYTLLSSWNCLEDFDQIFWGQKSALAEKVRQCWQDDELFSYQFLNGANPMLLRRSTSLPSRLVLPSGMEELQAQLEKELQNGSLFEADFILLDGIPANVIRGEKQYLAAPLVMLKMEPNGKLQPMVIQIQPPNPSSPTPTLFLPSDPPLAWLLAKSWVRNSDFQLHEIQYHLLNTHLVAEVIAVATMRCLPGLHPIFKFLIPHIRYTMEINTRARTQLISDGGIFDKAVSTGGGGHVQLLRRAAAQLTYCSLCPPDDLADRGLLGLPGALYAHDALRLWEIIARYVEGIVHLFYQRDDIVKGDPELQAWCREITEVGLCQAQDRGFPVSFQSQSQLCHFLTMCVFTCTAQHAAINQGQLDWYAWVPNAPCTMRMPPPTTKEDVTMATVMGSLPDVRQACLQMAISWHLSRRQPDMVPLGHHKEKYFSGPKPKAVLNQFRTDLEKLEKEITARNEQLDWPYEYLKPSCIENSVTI
JMJD2E inh: JMJD2E demethylase inhibition by 8HQ compounds; 130 compounds, 89% hits; JMJD2E demethylase, FDH-coupled NADH fluorescence (FDH is formaldehyde dehydrogenase); shares compounds with BAZ2B block; Potency, µM (series often up to 57 µM), actives largely listed as inhibitors
ME-1 growth: ME-1 cell growth inhibition; shares compounds with BAZ2B block; ME-1 cell proliferation, ATP luminescence, 48 h; Potency, µM (series often up to 56.1 µM), most hits filed as inhibitors; 140 compounds, 20% hits; AID 504370
Each line names hits and unclear results; the compound was inactive in the other large screens (follow-up assays come after a bar, where shown); ! = not confirmed by another sample. Sampled rows, rich in hits. Any-hit rate of the full collection: about 12%. Unless noted, calls follow the shape of the dose curve; as a rule, active = well fitted curve in the direction sought with a large enough effect; inconclusive = small, poorly fitted or top-dose-only effect, or another doubt; inactive = no such curve, though single readings can be large; an effect the other way counts as inactive or inconclusive.

O=[N+]([O-])c1ccc(O)c(/C=N/NC2=NS(=O)(=O)c3ccccc32)c1	BAZ2B block 1.8µM, JMJD2A Tudor 20µM, G9a block inconclusive | ME-1 growth inconclusive
O=[N+]([O-])c1c(C(Cl)Cl)nn(-c2ccccc2)c1N1CCCC1	BAZ2B block 13µM, JMJD2A Tudor 25µM, G9a block inconclusive, HP1b chromo inh inconclusive | ME-1 growth inactive
O=C(CCn1nc(-c2ccc(Cl)cc2)ccc1=O)N1CCN(c2ccccc2)CC1	none (no result: TDP1 block)
COc1cccc(CCn2c(N)cc(=O)[nH]c2=S)c1OC	none (no result: BAZ2B block, Sfp inh, G9a block)
CC(N)CCCC(C)(C)O (stereo not drawn)	none (no result: BAZ2B block, JMJD2A Tudor, HP1b chromo inh)
c1ccc(-c2n[nH]c(-c3ccccn3)n2)nc1	BAZ2B block 0.71µM, JMJD2A Tudor 1µM, Sfp inh 20µM, G9a block inconclusive | ME-1 growth inconclusive
COc1ccc(-c2nc3c(C#N)c[nH]n3c2NC2CCCCC2)c(OC)c1	none (no result: Sfp inh)
CCCC(=O)c1cc(O)c(O)cc1O	TDP1 block inconclusive (no result: BAZ2B block, JMJD2A Tudor, Sfp inh, G9a block, HP1b chromo inh) | ME-1 growth inactive
NC(=O)N(CCC(=O)O)c1ccccc1	BAZ2B block 50µM, G9a block inconclusive | ME-1 growth inactive
COC(=O)c1ccc(/C=C/C(=O)c2ccc(OC)c(OC)c2)cc1	none
O=c1c(-c2cc(O)c(O)c(O)c2)coc2cc(O)c(O)c(O)c12	TDP1 block 0.28µM (no result: BAZ2B block, JMJD2A Tudor, HP1b chromo inh) | ME-1 growth inactive
Cn1c(=O)oc2cc(S(=O)(=O)NCCC(=O)NCc3ccc(F)cc3)ccc21	none
Cc1csc2nc(COc3ccc(NC(=O)c4ccccc4F)cc3)cc(=O)n12	G9a block inconclusive (no result: Sfp inh)
c1ccc(-c2ccccn2)nc1	BAZ2B block 79µM, JMJD2A Tudor inconclusive, G9a block 14µM! | ME-1 growth inactive
CCCN1CCC(NC(=O)CC2C(=O)NCCN2Cc2cccc(OC)c2)CC1 (stereo not drawn)	none
CCN1CCN(c2ccc(S(=O)(=O)N3CCCCC3)cc2NC(=O)C(C)Oc2ccc(F)cc2)CC1 (stereo not drawn)	BAZ2B block inconclusive, JMJD2A Tudor inconclusive, G9a block inconclusive (no result: Sfp inh, TDP1 block)
COc1cccc(-c2nc(CS(=O)CC(=O)NC3CCCCC3)c(C)o2)c1 (stereo not drawn)	none (no result: G9a block, TDP1 block)
O=C(Cn1cnc2ccccc21)N/N=C/c1cccc([N+](=O)[O-])c1	none (no result: G9a block)
CCCC(=O)NC(c1cccs1)c1cc([N+](=O)[O-])c2cccnc2c1O (stereo not drawn)	BAZ2B block 7.9µM, JMJD2A Tudor 14µM, Sfp inh 2.5µM, G9a block inconclusive | ME-1 growth inconclusive
O=C(Nc1nc2c(s1)CCCC2)c1cc(-c2ccncc2)nc2ccccc12	G9a block inconclusive
Oc1cccc(O)c1O	Sfp inh 40µM, G9a block 3.5µM, TDP1 block inconclusive (no result: BAZ2B block, JMJD2A Tudor, HP1b chromo inh) | ME-1 growth inactive
CC(=O)NC(c1cc(Cl)c2cccnc2c1O)C(C)C (stereo not drawn)	BAZ2B block 79µM, JMJD2A Tudor inconclusive (no result: Sfp inh) | 12-hLO cuvette 2.6µM | JMJD2E inh 23µM
CCC(=O)NC(c1cccs1)c1cc(Br)c2cccnc2c1O (stereo not drawn)	BAZ2B block 71µM (no result: JMJD2A Tudor, Sfp inh, HP1b chromo inh, TDP1 block) | 12-hLO cuvette 14µM | JMJD2E inh 20µM
O=C(c1sccc1-c1ccccc1)N1CCN(S(=O)(=O)c2ccccc2F)CC1	none (no result: Sfp inh)
S=C(NCc1ccco1)N1CCOCC1	none | ME-1 growth inactive
Cc1ccc(/C=C(\C#N)C(=O)NC(C)c2ccccc2)o1 (stereo not drawn)	none
NC[C@@H](O)c1ccc(O)c(O)c1	JMJD2A Tudor 89µM, Sfp inh inconclusive, G9a block inconclusive, TDP1 block inconclusive (no result: BAZ2B block, HP1b chromo inh) | ME-1 growth inactive
CC(=O)NC(C)c1cc(F)c2cccnc2c1O (stereo not drawn)	BAZ2B block 22µM, JMJD2A Tudor 79µM, G9a block inconclusive (no result: Sfp inh) | 12-hLO cuvette inactive | JMJD2E inh 23µM

Bioassay records as filed in PubChem BioAssay.
